PubChem BioAssay (Tox21)
Inconclusive results are not listed. Unmarked numbers belong to inactive results. Activity calls are given as the source filed them. The call rests on the fitted dose curve; in most records, active means well fitted cell-killing curve with a large enough effect in the repeat runs; inconclusive means weak or mixed curves, or effect the other way; inactive means no such curve, though single readings can be large or run the other way.

Test: qHTS assay to identify small molecule agonists of the farnesoid-X-receptor (FXR) signaling pathway - cell viability counter screen (AID 743218); further: nearly all actives have a fitted effect of over 45% in size
Conditions: FXR-bla HEK293T viability, CellTiter-Glo luminescence, 16 h; series mostly up to 62.6 µM; viability change, negative = cytotoxic: at the top concentration
Excerpt: U.S. Tox21 Program National Center for Advancing Translational Sciences [NCATS] NIH Chemical Genomics Center [NCGC] U.S. Environmental Protection Agency [EPA] National Institutes of Environmental Health Sciences [NIEHS] National Toxicology Program [NTP] U.S. Food and Drug Administration [FDA] Tox21 Assay Overview: The farnesoid-X-receptor (FXR), a nuclear hormone receptor, is highly expressed in liver, intestine, kidney and adrenal cortex. Natural ligands of FXR are the bile acids (Cholic acid, Chenodeoxy cholic acid etc). FXR is an important regulator of diverse metabolic pathways, including the bile acid homeostasis, lipid and glucose metabolisms. FXR regulates the expression of target genes by binding either as a monomer or as a heterodimer with the retinoid X receptor (RXR). Numerous studies have reported that FXR exerts protective function during cholestasis, diabetes, liver regeneration, and cancer. To identify compounds that activate FXR signaling, GeneBLAzer FXR-UAS-bla HEK 293T cell line (Invitrogen, Carlsbad, CA) containing a beta-lactamase reporter gene under the control of a UAS response element was used to screen the Tox21 10K compound library. The cytotoxicity of the Tox21 compound library against the FXR-bla cell line was tested in parallel by measuring the cell viability using CellTiter-Glo assay in the same wells.
Tox21 Assay Protocol Summary: FXR-bla cells were dispensed at 5000 cells/5uL/well in 1536-well black wall/clear bottom plates using a Multidrop Combi (Thermo Fisher Scientific, Waltham, MA) dispenser. After the assay plates were incubated at 37 C and 5% CO2 for 5 h, 23 nL of compounds dissolved in DMSO, positive controls or DMSO only was transferred to the assay plate by a Pintool station (Kalypsys, San Diego, CA). The assay plates were incubated at 37C for 16 h. After 1 uL of LiveBLAzerTM B/G FRET substrate was added using a Bioraptr Flying Reagent Dispenser (FRD) workstation (Beckman Coulter, Indianapolis, IN), the plates were incubated at room temperature for 2 h, and fluorescence intensity was measured by an Envision plate reader (PerkinElmer, Shelton, CT). For cell viability readout that measures cytotoxicity, 4uL/well of CellTiter-Glo reagent was added into the assay plates using a Bioraptr FRD. After 30 min incubation at room temperature, the luminescence intensity in the plates was measured using a ViewLux plate reader (PerkinElmer).
On the % scale 0 is the no-effect control and ±100 the full control effect; potency means the concentration at half of the fitted maximal effect.

Compared with `CC(=O)[C@H]1[C@H](C#N)C[C@H]2[C@@H]3CC=C4C[C@@H](O)CC[C@]4(C)[C@H]3CC[C@@]21C`, `C[C@@]12CCC[C@H]1[C@@H]1CC[C@H]3C[C@@H](O)CC[C@]3(C)[C@H]1CC2` is higher in “viability change, negative = cytotoxic” value: -19.5% for the first, -7.68% for the second.

First: CN1CCCN=C1COC(=O)C(O)(c1ccccc1)C1CCCCC1 (stereo not given)
Second: CC1CC(OC(=O)C(O)c2ccccc2)CC(C)(C)N1C (stereo not given)
The “viability change, negative = cytotoxic” value of the first is higher: 5.84% for the first, -5.61% for the second.

Compared with `N#CCCN(CCO)CCO`, `CCCCCC#CC(=O)OC` is higher in “viability change, negative = cytotoxic” value: -18.3% for the first, 29.8% for the second.

Going from `N#[N+]c1ccc2c(S(=O)(=O)[O-])cccc2c1O` to `CS(=O)(=O)c1ccc(-c2cn3ccccc3n2)cc1`, the “viability change, negative = cytotoxic” value falls from 1.29% to -20.9%.

Going from `O=C(O)C[C@H](NC(=O)OCc1ccccc1)C(=O)O` to `CC1(C)S[C@@H]2[C@H](NC(=O)C(c3ccccc3)S(=O)(=O)O)C(=O)N2[C@H]1C(=O)O` (stereo not given in full), the “viability change, negative = cytotoxic” value falls from 24.1% to -2.8%.

First: CC(C)(c1ccccc1)c1ccccc1
Second: O=C(O)CCc1nc(-c2ccccc2)c(-c2ccccc2)o1
The “viability change, negative = cytotoxic” value of the first is higher: 6.07% for the first, 5.95% for the second.

Compared with `CCOC(=O)c1ccc(OCCN2C[C@H](O)[C@@H](O)[C@H](O)[C@H]2CO)cc1`, `CCCCN(CCCC)C(C(N)=O)c1ccc(OC)cc1` (stereo not given) is higher in “viability change, negative = cytotoxic” value: -0.393% for the first, 2.6% for the second.

Going from `CC/C=C1/OC(=O)c2ccccc21` to `Cc1ccccc1N=C(N)Nc1ccccc1C`, the “viability change, negative = cytotoxic” value falls from -5.77% to -11.9%.

Compared with `c1cc(N(CC2CO2)CC2CO2)ccc1Cc1ccc(N(CC2CO2)CC2CO2)cc1` (stereo not given), `Nc1ccc(N=Nc2ccccc2)c(N)c1` is lower in “viability change, negative = cytotoxic” value: -8.23% for the first, -9% for the second.

Compared with `C=CC(C)(CCC=C(C)C)OC(=O)CC(C)C` (stereo not given), `CC(=O)OCC[N+](C)(C)C` is higher in “viability change, negative = cytotoxic” value: -10.8% for the first, 17% for the second.

Going from `CCC(C)(C)OC` to `CC(C)(C)C(=O)C(=O)O`, the “viability change, negative = cytotoxic” value rises from -2.39% to -1.37%.

Compared with `Cc1cscn1`, `O=C(Cn1ccnc1[N+](=O)[O-])NCCO` is higher in “viability change, negative = cytotoxic” value: 13.1% for the first, 13.9% for the second.

Going from `NC1[C@H]2CN(c3nc4c(cc3F)c(=O)c(C(=O)O)cn4-c3ccc(F)cc3F)C[C@@H]12` (stereo not given in full) to `CCn1cc(C(=O)O)c(=O)c2cc(F)c(N3CCNCC3)cc21`, the “viability change, negative = cytotoxic” value falls from 0.0643% to -1.37%.

Going from `CC=C(Cl)Cl` to `CC1(C)O[C@@H]2C[C@H]3[C@@H]4C[C@H](F)C5=CC(=O)C=C[C@]5(C)[C@H]4[C@@H](O)C[C@]3(C)[C@]2(C(=O)CO)O1`, the “viability change, negative = cytotoxic” value falls from 27% to 4.18%.

Compared with `COc1ccccc1Oc1c(NS(=O)(=O)c2ccc(C(C)(C)C)cc2)nc(-c2ncccn2)nc1OCCO`, `CC(C)Nc1cccnc1N1CCN(C(=O)c2cc3cc(NS(C)(=O)=O)ccc3[nH]2)CC1` is lower in “viability change, negative = cytotoxic” value: 2.86% for the first, -10.5% for the second.

Compared with `Oc1cccc(O)c1O`, `CO/N=C(/C(=O)N[C@@H]1C(=O)N2C(C(=O)O)=C(COC(N)=O)CS[C@H]12)c1ccco1` is lower in “viability change, negative = cytotoxic” value: 33.7% for the first, -4.16% for the second.

Compared with `CCOC(=O)OC(C)OC(=O)[C@@H]1N2C(=O)[C@@H](NC(=O)[C@H](N)c3ccccc3)[C@H]2SC1(C)C` (stereo not given in full), `C=C1C[C@@]23CC[C@H]4[C@@](C)(CCC[C@@]4(C)C(=O)O[C@@H]4O[C@H](CO)[C@@H](O)[C@H](O)[C@H]4O)[C@@H]2CC[C@]1(O[C@@H]1O[C@H](CO)[C@@H](O)[C@H](O[C@@H]2O[C@H](CO)[C@@H](O)[C@H](O)[C@H]2O)[C@H]1O[C@@H]1O[C@H](CO)[C@@H](O)[C@H](O)[C@H]1O)C3` is higher in “viability change, negative = cytotoxic” value: 0.314% for the first, 14.4% for the second.

For `O[C@@H]1CO[C@H]2[C@@H]1OC[C@@H]2O`, the “viability change, negative = cytotoxic” value was 1.23%.

In the case of `CN(C)CCC=C1c2ccccc2C=Cc2ccccc21`, the Potency is reported as 11.9 µM (active).
With `c1ccc2c(c1)CCc1ccccc1N2` the Potency was “inactive”.
For `C[C@@H]1CC(=O)NN=C1c1ccc(NN=C(C#N)C#N)cc1`, the Potency was “inactive”.

Going from `O=C(OC(=O)c1ccccc1)c1ccccc1` to `O=C(CCc1ccc(O)cc1)c1c(O)cc(O)cc1O`, the “viability change, negative = cytotoxic” value rises from -8.52% [at 81.1 µM] to 28.3% [at 81.1 µM].
